Lassa entry inh – inhibitors of Lassa virus binding or cell entry. Lassa virus pseudotype entry inhibition, cell reporter. Potency, µM (top dose mostly 37.9 µM), for inactives: top-dose activity change, negative = inhibition, hits mostly inhibitors. 300,000 compounds, 1.2% hits. AID 540256; calls by dose curve; tested in HEK293 cells; note: potency is the fitted concentration of half-maximal effect; % is set by controls: 0 for no effect and ±100 for the full control effect; nearly all actives have a fitted effect of over 50% in size
Marburg entry inh – Marburg virus entry inhibition. Marburg virus pseudotyped entry inhibition, cell reporter. Potency, µM (doses to about 37.8 µM), without a hit: top-dose activity change, negative = inhibition, most hits filed as inhibitors. 300,000 compounds, 1.8% hits; calls by dose curve; tested in HEK293 cells; note: potency is the fitted concentration of half-maximal effect; % is set by controls: 0 for no effect and ±100 for the full control effect
Pf growth 96h – inhibits malaria parasite growth, 96 h; P. falciparum luciferase reporter growth, 96 h; Potency, µM (series often up to 28.7 µM), for inactives: top-dose activity change, negative = inhibition, usual class: inhibitors; 320,000 compounds, 6.9% hits; AID 504834; note: potency is the fitted concentration of half-maximal effect; % is set by controls: 0 for no effect and ±100 for the full control effect
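P. falciparum expressing integrated firefly luciferase grown in erythrocytes (2% hematocrit, 0.05% parasitemia final) with compounds for 96 hours at 37 C, 5% CO2. Growth inhibition read as loss of luminescence after adding luciferase detection reagent.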
Cycloheximide cs – counter-screen hit for Shiga toxin inhibitors, cycloheximide | AID 2314 | cell reporter, cycloheximide protein synthesis inhibition counterscreen | 300,000 compounds, 12% hits | max response, %; in the data active = max response mostly above about 13%, no sharp cut-off; inactive = mostly below about 14%; note: read at 38.3 µM for the half of the compounds with a filed dose; 0% is about no effect
Shiga inhibitor – Shiga toxin inhibition | AID 2315 | inhibition, % at 38.7 µM | 290,000 compounds, 9.2% hits | Vero cells, Shiga toxin protein synthesis inhibition reporter; in the data active = inhibition mostly above about 28%, no sharp cut-off; inactive = mostly below about 43%; note: 0% is about no effect
Pf growth 48h – P. falciparum growth inhibition at 48 hours (one generation); P. falciparum luciferase growth in erythrocytes, 48 h; Potency, µM (doses to about 28.7 µM), without a hit: at the top dose activity change, negative = inhibition, most hits filed as inhibitors; 310,000 compounds, 5.9% hits; note: potency is the fitted concentration of half-maximal effect; % is set by controls: 0 for no effect and ±100 for the full control effect
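Erythrocytes infected with P. falciparum carrying an integrated firefly luciferase reporter (2% hematocrit, 0.1% parasitemia final) were exposed to compounds in RPMI 1640 with 0.5% Albumax at 37 C, 5% CO2. Growth inhibition was scored as reduced luminescence.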
* hit, by the source's call; i = inactive; ? = inconclusive; / = not tested or not shown; [ ] = remark or other dose. This is a sample that favours compounds with a hit; in the whole collection about 19% have one here. Unless noted, calls come from the whole dose curve; as a rule, active = well fitted inhibition curve with a large enough effect; inconclusive = small, poorly fitted or top-dose-only effect, or another doubt; inactive = no such curve, though single readings can be large or run the other way.

SMILES	Lassa entry inh	Marburg entry inh	Pf growth 96h	Cycloheximide cs	Shiga inhibitor	Pf growth 48h
O=C(NC1CCCCC1)c1cc2nc(-c3ccco3)cc(C(F)(F)F)n2n1	5.4%	?	17.3%	-1.7	4.8	2.1%
Cc1ccc(CCC(=O)Nc2ccccc2C(=O)O)o1	/	/	-30.3%	26.0*	58.9*	40.7%
CC(C)(C)NC(=O)CN(C(=O)CN1C(=O)C(=O)c2ccccc21)C(C)(C)C	?	-0.8%[46.1 µM]	13.1µM*	-3.7	-7.3	15.1%
O=C(O)CCc1ccc(-c2ccccc2)n1Cc1ccco1	1.3%	?	?	-3.7	-8.5	/
COc1cc2oc(-c3ccc(O)cc3)cc(=O)c2c(O)c1OC	/	/	10.4µM*	10.1*	24.7	-0.9%
Cc1ccc(NC(=O)n2ccc(-c3ccc(-n4ccnc4)cc3)n2)cc1	3.1%	?	136.2%	40.0*	85.0*	161.0%
CCOC(=O)c1cc2c(cn1)[nH]c1ccccc12	-0.5%	?	?	27.5*	59.1*	30.3%
CC1=C(CCN2CCN(C3CCCC3)C(CCO)C2)C(C)(C)CCC1 (stereo unspecified)	-30.0%[46.1 µM]	?	32.2%	-2.5	-3.7	?
O=C(COc1cc2oc(=O)c3c(c2cc1Cl)CCC3)Nc1cccnc1	/	/	190.2%	27.6*	21.2	149.1%
COc1ccccc1N(CC(=O)NCc1ccc(F)cc1)C(=O)CCC(=O)Nc1nccs1	?	?	3.5%	2.8	-12.8	?
CCC1=C(OC(=O)N(CC)CC)N2C(=O)OC(=NCc3ccccc3)[C@]2(C)[C@H]2C1=CC[C@H]1C(=O)NC(=O)[C@H]12	/	/	-3.7%	-4.5	-13.0	?
CCOC(=O)C1(Cc2ccccc2C(F)(F)F)CCN(C2CCSC2)CC1 (stereo unspecified)	-14.5%	-5.7%[46.1 µM]	?	-2.4	10.1	?
O=C(Nc1ccccc1Br)c1ccccc1-c1ccccc1	?	?	7.38µM*	-3.8	-14.0	2.1%
CCOC(=O)c1ccc(NC(=O)NNS(=O)(=O)c2cc(OC)ccc2OC)cc1	7.6%	-9.8%	5.22µM*	-0.1	-0.9	41.4%
Cc1c(Cl)cccc1NC(=S)N1CCN(S(=O)(=O)c2cccs2)CC1	-21.1%	-19.5%	?	-1.3	5.2	1.85µM*
O=C(CCS(=O)(=O)c1ccccc1)NC1CCCCC1	2.7%[46.1 µM]	?	?	59.4*	90.4*	147.1%
Cc1cc(C)n2nc(SCC(=O)N3CCC(C(=O)O)CC3)nc2n1	6.8%	-2.4%	/	/	/	/
CCCCn1c(=N)n(CC(=O)c2ccc(Br)s2)c2ccccc21	/	/	11.7µM*	-5.4	-20.6	10.4µM*
COc1cc(NC(=O)CSCC(=O)N(C)C2CCCCC2)cc(OC)c1	/	/	-12.6%	/	/	?
CCc1ccc(NC(=O)NCc2ccc3c(c2)OCO3)cc1	/	/	9.2%	13.5	6.8	34.3%
NNCCc1ccccc1	?	?	?	46.8*	110.0*	?
CCOc1ccc(CCNC(=O)CCc2nnc3ccc(N4CCOCC4)nn23)cc1	/	/	14.1%	0.5	-3.8	-7.1%
COc1ccc(N=C2SC(CC(=O)Nc3ccccc3F)C(=O)N2Cc2ccco2)cc1 (stereo unspecified)	?	-11.7%	?	21.4*	20.5	?
COc1ccc(C(=O)Nc2ccc(N3CCCC3)cc2)cc1	4.8%	-15.3%	4.15µM*	10.4	11.8	/
O=C(O)CCc1c(C(=O)O)[nH]c2cc(Cl)cc(Cl)c12	/	/	/	-2.6	3.6	/
SMILES	Lassa entry inh	Marburg entry inh	Pf growth 96h	Cycloheximide cs	Shiga inhibitor	Pf growth 48h
O=C(CCC(=O)c1cccs1)c1cccs1	-23.9%	?	i	40.3*	33.9*	i
Cc1ccccc1OCCn1cc(C(=O)O)c2ccccc21	8.5%[46.1 µM]	17.1%[46.1 µM]	-2.0%	1.9	44.8	-19.0%
c1ccc(-c2cn3nc4c(nc3n2)CCCC4)cc1	1.12µM*	1µM*	19.3%	34.2	2.3	/
CC(C)NC(=O)CN1C(=O)C(C)(C)Oc2ccc(C(=O)NC3CCCCC3)cc21	17.3%	15.5%[46.1 µM]	23.9%	-4.6	-2.4	-0.3%
Cc1[nH]n(C(N)=S)c(=O)c1N=Nc1ccc(S(=O)(=O)N2CCCC2)cc1	10.3%	17.9%[46.1 µM]	0.0%	19.4*	23.5	16.3%
CCCCN(CC)C(=O)Cn1cnc2sc(C)c(S(=O)(=O)N3CCC(C)CC3)c2c1=O	-2.6%	-17.3%[46.1 µM]	10.2%	-4.3	25.5	?
N#Cc1c(NC(=O)C2CC(c3c(F)cccc3Cl)=NO2)sc2c1CCC2 (stereo unspecified)	?	2.2%	3.1%	23.4*	35.6*	-8.8%
COc1ccc2c(CC(=O)Nc3nc(C)cs3)coc2c1	5.5%	?	-2.5%	25.3	27.8	-9.9%
COc1ccc(NC(=O)C#Cc2ccccc2)cc1	?	?	?	55.0*	86.0*	-13.2%
O=C(CSc1cccc2cccc(Cl)c12)OCC(=O)N1CCN(C(=O)c2ccco2)CC1	-4.9%	5.1%	1.7%	-3.6	-10.0	/
O=C(CN(C(=O)CCC(=O)Nc1ccccn1)c1ccc2c(c1)OCCO2)NCCc1ccccc1	?	3.7%	-6.2%	11.6*	28.6	4.1%
O=C(O)Cc1c[nH]c2cccc(O)c12	/	/	-17.4%	-1.7	-11.2	39.6%
Cc1cc(=O)oc2cc(OCC(=O)NCc3ccccn3)ccc12	21.2%	29.9%	?	-2.0	-11.9	?
CCc1nc(SCC(=O)Nc2ccc(C(=O)O)cc2)n[nH]1	/	/	?	-0.9	24.1	/
CC1=NNC(=O)C1CCC(=O)N/N=C/c1ccco1 (stereo unspecified)	19.8%[46.1 µM]	0.5%[46.1 µM]	?	-4.3	13.8	19.7%
COc1ccc(C(=O)CN2C(=O)c3ccccc3S2(=O)=O)cc1Br	?	?	?	6.4	10.8	-19.7%
CCOC(=O)CCn1nc(-c2ccc(Cl)cc2)cc1N	-18.1%	28.0%	133.2%	20.2*	29.0	/
CCC(C(=O)NCc1ccccc1)n1nc(C)c2sc3ccccc3c2c1=O (stereo unspecified)	13.2%[46.1 µM]	25.8%[46.1 µM]	/	/	/	/
CCn1c(CC(=O)Nc2ccccc2)nnc1SCC(=O)Nc1nncs1	7.0%[46.1 µM]	22.1%[46.1 µM]	-5.0%	-3.1	-13.1	-1.6%
COc1ccccc1/C=C/c1nc2ccc(OC(C)=O)cc2c(=O)o1	-1.1%	4.9%	1.65µM*	-4.1	-10.1	1.7%
O=C(CSc1ccc(-c2cccs2)nn1)Nc1ccccc1C(F)(F)F	1.7%[46.1 µM]	/	/	/	/	/
Fc1ccc(CNc2ncnc3c2cnn3-c2ccccc2)cc1	-0.4%	8.8%[46.1 µM]	20.4%	16.7	21.9	-4.5%
Cc1cc(C)nc(-n2nc(C)cc2NC(=O)CN2CCC(C)CC2)n1	-20.2%	0.1%	2.33µM*	-3.2	11.6	?

Screens from PubChem BioAssay.
